Measured values as given in the supplement of paper PMC9794691.

tested on: PC9; assay: area under confluence curve of compound monotherapy; compare to DMSO control AUC of the same experiment (AUC (confluence x time, arbitrary)); conditions: 30 nM; DMSO control AUC in same experiment: 27958
Description: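 compare to DMSO control AUC of the same experiment; Monotherapy arm of the osimertinib DTP screen: EGFR-mutant NSCLC cells were treated with the test compound alone at a fixed dose (highest dose with <50% inhibition of parental cells, or 1 uM), then switched to drug-free medium at the DTP stage. IncuCyte confluence was tracked and AUC computed in Prism. AUC scale depends on experiment duration, so each row carries the same-experiment DMSO control AUC (monotherapy activity = DMSO AUC minus monotherapy AUC). The monotherapy value is shared between screen formats.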

| SMILES | area under confluence curve |
| --- | --- |
| Cc1nc(Nc2ncc(C(=O)Nc3c(C)cccc3Cl)s2)cc(N2CCN(CCO)CC2)n1 [Dasatinib] | 22500 |

same assay, conditions: 30 nM; DMSO control AUC in same experiment: 28243

| SMILES | area under confluence curve |
| --- | --- |
| Cc1nc(Nc2ncc(C(=O)Nc3c(C)cccc3Cl)s2)cc(N2CCN(CCO)CC2)n1 [Dasatinib] | 18100 |

same assay, conditions: 100 nM; DMSO control AUC in same experiment: 20347

| SMILES | area under confluence curve |
| --- | --- |
| Cc1nc(Nc2n[nH]c3c2CN(C(=O)N[C@H](CN(C)C)c2ccccc2)C3(C)C)c2sccc2n1 | 22800 |

same assay, conditions: 100 nM; DMSO control AUC in same experiment: 21341

| SMILES | area under confluence curve |
| --- | --- |
| C[C@@]1(C(=O)Nc2ccc(F)nc2)CCCN1c1nc(Nc2cc(C3CC3)n[nH]2)c2cccn2n1 | 20100 |

same assay, conditions: 100 nM; DMSO control AUC in same experiment: 21913

| SMILES | area under confluence curve |
| --- | --- |
| Nc1ccc(/C=C/C(=O)NCc2cc3cc(-c4ccc(C(=O)N5CCC(F)(F)CC5)cc4)cc(-c4ccc(F)cc4)c3o2)cn1 | 22800 |

same assay, conditions: 100 nM; DMSO control AUC in same experiment: 28684

| SMILES | area under confluence curve |
| --- | --- |
| CCN1CCN(Cc2ccc(Nc3ncc(F)c(-c4cc(F)c5nc(C)n(C(C)C)c5c4)n3)nc2)CC1 [Abemaciclib] | 28400 |

same assay, conditions: 100 nM; DMSO control AUC in same experiment: 30578

| SMILES | area under confluence curve |
| --- | --- |
| CCN1CCN(Cc2ccc(Nc3ncc(F)c(-c4cc(F)c5nc(C)n(C(C)C)c5c4)n3)nc2)CC1 [Abemaciclib] | 29700 |

same assay, conditions: 100 nM; DMSO control AUC in same experiment: 30580

| SMILES | area under confluence curve |
| --- | --- |
| C[C@@]1(C(=O)Nc2ccc(F)nc2)CCCN1c1nc(Nc2cc(C3CC3)n[nH]2)c2cccn2n1 | 30100 |

same assay, conditions: 100 nM; DMSO control AUC in same experiment: 44384

| SMILES | area under confluence curve |
| --- | --- |
| O=C(NC[C@H](O)CN1CCc2ccccc2C1)c1ccnc(NC2CCC2)c1 | 43300 |

same assay, conditions: 100 nM; DMSO control AUC in same experiment: 49143

| SMILES | area under confluence curve |
| --- | --- |
| C[C@@]1(C(=O)Nc2ccc(F)nc2)CCCN1c1nc(Nc2cc(C3CC3)n[nH]2)c2cccn2n1 | 48900 |

same assay, conditions: 100 nM; DMSO control AUC in same experiment: 88996

| SMILES | area under confluence curve |
| --- | --- |
| CCN1CCN(Cc2ccc(Nc3ncc(F)c(-c4cc(F)c5nc(C)n(C(C)C)c5c4)n3)nc2)CC1 [Abemaciclib] | 88400 |

same assay, conditions: 300 nM; DMSO control AUC in same experiment: 19507

| SMILES | area under confluence curve |
| --- | --- |
| CN1CCN(CCOc2cc(OC3CCOCC3)c3c(Nc4c(Cl)ccc5c4OCO5)ncnc3c2)CC1 [Saracatinib] | 16000 |

same assay, conditions: 300 nM; DMSO control AUC in same experiment: 22064

| SMILES | area under confluence curve |
| --- | --- |
| CN(C)CCCOc1ccc(-c2ccc3ncc4c(c3c2)n(C2CCOCC2)c(=O)n4C)cn1 | 22000 |

same assay, conditions: 300 nM; DMSO control AUC in same experiment: 28243

| SMILES | area under confluence curve |
| --- | --- |
| CN1CCN(CCOc2cc(OC3CCOCC3)c3c(Nc4c(Cl)ccc5c4OCO5)ncnc3c2)CC1 [Saracatinib] | 24000 |

same assay, conditions: 300 nM; DMSO control AUC in same experiment: 28684

| SMILES | area under confluence curve |
| --- | --- |
| Cc1c[nH]c2nc(Nc3ccc(N4CCN(C)CC4)c(F)c3)nc(-c3cccc(CC#N)c3)c12 | 21400 |

same assay, conditions: 300 nM; DMSO control AUC in same experiment: 29563

| SMILES | area under confluence curve |
| --- | --- |
| CN(C)CCCOc1ccc(-c2ccc3ncc4c(c3c2)n(C2CCOCC2)c(=O)n4C)cn1 | 30100 |

same assay, conditions: 300 nM; DMSO control AUC in same experiment: 30008

| SMILES | area under confluence curve |
| --- | --- |
| Cc1c[nH]c2nc(Nc3ccc(N4CCN(C)CC4)c(F)c3)nc(-c3cccc(CC#N)c3)c12 | 29700 |

same assay, conditions: 300 nM; DMSO control AUC in same experiment: 30604

| SMILES | area under confluence curve |
| --- | --- |
| CN(C)CCCOc1ccc(-c2ccc3ncc4c(c3c2)n(C2CCOCC2)c(=O)n4C)cn1 | 30300 |

same assay, conditions: 300 nM; DMSO control AUC in same experiment: 43316

| SMILES | area under confluence curve |
| --- | --- |
| Cc1c[nH]c2nc(Nc3ccc(N4CCN(C)CC4)c(F)c3)nc(-c3cccc(CC#N)c3)c12 | 33700 |

same assay, conditions: 300 nM; DMSO control AUC in same experiment: 49143

| SMILES | area under confluence curve |
| --- | --- |
| Oc1nc(-c2ccc(C(F)(F)F)cc2)nc2c1CSCC2 | 49300 |

same assay, conditions: 300 nM; DMSO control AUC in same experiment: 49189

| SMILES | area under confluence curve |
| --- | --- |
| Cn1cnc2c(F)c(Nc3ccc(Br)cc3Cl)c(C(=O)NOCCO)cc21 [Selumetinib] | 49700 |

same assay, conditions: 1000 nM; DMSO control AUC in same experiment: 18733

| SMILES | area under confluence curve |
| --- | --- |
| O=C(N[C@@H](C1CC1)C(F)(F)F)c1cc(-c2cnn3cc(-c4ccc(F)cc4)cnc23)cs1 | 18000 |

same assay, conditions: 1000 nM; DMSO control AUC in same experiment: 21594

| SMILES | area under confluence curve |
| --- | --- |
| Cc1cc2cc(C(=O)c3cnn(-c4cnc(Oc5c(F)cccc5F)cc4C)c3N)[nH]c2cc1NS(C)(=O)=O | 18400 |
| COc1nn(C)cc1Nc1nccc(-c2c[nH]c3c(NC(=O)[C@@H](C)N4CCN(C)CC4)cccc23)n1 | 20800 |
| COc1cc(CCc2cc(NC(=O)c3ccc(N4CC(C)NC(C)C4)cc3)n[nH]2)cc(OC)c1 (stereo not given) | 20200 |

same assay, conditions: 1000 nM; DMSO control AUC in same experiment: 22064

| SMILES | area under confluence curve |
| --- | --- |
| C[C@@H]1COCCN1c1cc(C2([S@](C)(=N)=O)CC2)nc(-c2cc[nH]c3nccc2-3)n1 | 21700 |
| O=C(c1cc(Cc2n[nH]c(=O)c3ccccc23)ccc1F)N1CCN(C(=O)C2CC2)CC1 [Olaparib] | 20000 |

same assay, conditions: 1000 nM; DMSO control AUC in same experiment: 26668

| SMILES | area under confluence curve |
| --- | --- |
| COc1cc(CCc2cc(NC(=O)c3ccc(N4CC(C)NC(C)C4)cc3)n[nH]2)cc(OC)c1 (stereo not given) | 28200 |

same assay, conditions: 1000 nM; DMSO control AUC in same experiment: 28684

| SMILES | area under confluence curve |
| --- | --- |
| C[C@@H](Nc1cc(F)cc(F)c1)c1cc(C(=O)N(C)C)cc2c(=O)cc(N3CCOCC3)oc12 | 28100 |

same assay, conditions: 1000 nM; DMSO control AUC in same experiment: 30326

| SMILES | area under confluence curve |
| --- | --- |
| CCN(c1cc(-c2ccc(CN3CCOCC3)cc2)cc(C(=O)NCc2c(C)cc(C)[nH]c2=O)c1C)C1CCOCC1 [Tazemetostat] | 29400 |

same assay, conditions: 1000 nM; DMSO control AUC in same experiment: 30578

| SMILES | area under confluence curve |
| --- | --- |
| C[C@@H](Nc1cc(F)cc(F)c1)c1cc(C(=O)N(C)C)cc2c(=O)cc(N3CCOCC3)oc12 | 29100 |

same assay, conditions: 1000 nM; DMSO control AUC in same experiment: 30580

| SMILES | area under confluence curve |
| --- | --- |
| C[C@@H](Nc1cc(F)cc(F)c1)c1cc(C(=O)N(C)C)cc2c(=O)cc(N3CCOCC3)oc12 | 28800 |

same assay, conditions: 1000 nM; DMSO control AUC in same experiment: 30604

| SMILES | area under confluence curve |
| --- | --- |
| C[C@@H]1COCCN1c1cc(C2([S@](C)(=N)=O)CC2)nc(-c2cc[nH]c3nccc2-3)n1 | 30800 |
| Cc1cc2ncnn2cc1Nc1ncc2c(n1)n(C1CCOCC1)c(=O)n2C | 30500 |
| O=C(c1cc(Cc2n[nH]c(=O)c3ccccc23)ccc1F)N1CCN(C(=O)C2CC2)CC1 [Olaparib] | 30200 |

same assay, conditions: 1000 nM; DMSO control AUC in same experiment: 31239

| SMILES | area under confluence curve |
| --- | --- |
| O=C(CCCCCCC(=O)Nc1ccccc1)NO [Vorinostat] | 29400 |

same assay, conditions: 1000 nM; DMSO control AUC in same experiment: 31840

| SMILES | area under confluence curve |
| --- | --- |
| CCOC(=O)c1ccnc(CNCC(=O)N(CC)CCN(C)C)c1 | 30800 |

same assay, conditions: 1000 nM; DMSO control AUC in same experiment: 43316

| SMILES | area under confluence curve |
| --- | --- |
| C[C@@H](Nc1cc(F)cc(F)c1)c1cc(C(=O)N(C)C)cc2c(=O)cc(N3CCOCC3)oc12 | 42700 |

same assay, conditions: 1000 nM; DMSO control AUC in same experiment: 45737

| SMILES | area under confluence curve |
| --- | --- |
| Cc1onc(C(=O)N2CCN(C(c3ccc(Cl)cc3)c3ccc(Cl)cc3)CC2)c1[N+](=O)[O-] | 46500 |

same assay, conditions: 1000 nM; DMSO control AUC in same experiment: 48219

| SMILES | area under confluence curve |
| --- | --- |
| O=C(CCCCCCC(=O)Nc1ccccc1)NO [Vorinostat] | 47800 |
